The values below come from PubChem BioAssay.

Test [1] has as its target Albumin (Bos taurus) (UniProt P02769). As to the kind of experiment: compounds binding labelled BSA control protein – biochemical, small-molecule microarray, Alexa647 label, 635/667 nm fluorescence, artefact control for SMM control protein annotation, profiling panel (AID 1118).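 Further: score merges 667 nm emission intensity and signal-to-noise per printed compound spot.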 To be noted: BSA-A647 binding, fluorescence 635 nm, higher = more signal.
A short description of test [2]: probe aXIP binding to arrayed compounds – biochemical, NeuroSMM set, 635/667 nm fluorescence, primary screen (AID 1119).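 Further: probe is the protein aXip251-270 applied at 1 µg/mL to compound-printed slides; binding of probe to printed compounds measured as 667 nm fluorescence plus signal to noise.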 To be noted: small-molecule microarray, higher = more signal, called active from +8 up or from −8 down.
Test [3] in a line: probe aNOTCH3 binding on compound microarray – biochemical, small-molecule microarray, 635/667 nm fluorescence, primary screen (AID 1120).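 Further: probe is a biotin-tagged antibody raised against NOTCH3 rather than NOTCH3 protein; score merges spot fluorescence near 667 nm with spot signal to noise.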 As to conditions: higher = more signal.
A short description of test [4]: probe aNOTCH2 binding on compound microarray – biochemical, small-molecule microarray, 635/667 nm fluorescence, primary screen (AID 1121).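 Further: score merges feature fluorescence read at 667 nm with its signal to noise.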 As to conditions: higher = more signal.
Test [5] has as its target Carbonic anhydrase 2 (Homo sapiens) (UniProt P00918). Description: compounds binding carbonic anhydrase 2 – biochemical, small-molecule microarray, Alexa647-labelled CAII, profiling panel (AID 1122). To be noted: CAII-A647 binding fluorescence, higher = more signal.
The nature of test [6]: COS7 lysate on small-molecule microarray, probe aHis, 635 nm (AID 1123).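 Further: z-score combines 667nm fluorescence intensity with signal-to-noise per printed compound spot.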 As to conditions: COS7 cell lysate, fluorescence, higher = more signal.
A short description of test [7]: probe aLAP1 signal on lysate-treated microarray – cell lysate, small-molecule microarray, COS7 lysate, primary screen (AID 1124).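 Further: lysate comes from COS7 cells expressing LAP1 and is applied at 0.3 µg/mL; score merges spot fluorescence near 667 nm with signal-to-noise over triplicate slides.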 To be noted: probe aLAP1, fluorescence, higher = more signal.
Test [8] deals with Sam68 (KHDRBS1). Description: compounds binding KHDRBS1 protein – biochemical, small-molecule microarray, 635 nm fluorescence, primary screen (AID 1125).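 Further: score merges 667 nm channel intensity with signal to noise over triplicate slides.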 To be noted: higher = more signal.
Test [9] deals with Chordin-like protein 2 (CHRDL2). Description: compounds binding chordin-like 2 – biochemical, small-molecule microarray, 635 nm fluorescence, primary screen (AID 1126).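 Further: printed compound slides probed with Chrdl2 protein at 4 µg/mL for 1 h at 4 C; score merges 667 nm emission intensity with signal to noise over three replicate slides.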 To be noted: fluorescence 635 nm, higher = more signal.
Test [10] has as its target Concanavalin-A (Canavalia ensiformis) (UniProt P02866). As to the kind of experiment: compounds binding concanavalin A lectin – biochemical, small-molecule microarray, Alexa647 label, 635 nm, artefact control for SMM control protein annotation, primary screen (AID 1127).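 Further: z combines 667 nm emission intensity with signal-to-noise across three replicate slides.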 As to conditions: ConA-A647 binding fluorescence, higher = more signal.
Test [11] is described as follows: compounds binding Alexa647 anti-His antibody – biochemical, small-molecule microarray, 635 nm fluorescence, artefact control for SMM control protein annotation, primary screen (AID 1128).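 Further: score merges feature fluorescence with signal-to-noise for each printed compound spot.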 As to conditions: higher = more signal.
In test [12] the test system is Human papillomavirus type 1a E7 protein (residues 1-88). Description: HPV1a E7 small-molecule binders, primary screen, biochemical, small-molecule microarray, residues 1-88, 635 nm (AID 1129). As to conditions: small-molecule microarray binding, fluorescence 635 nm; higher = more signal.
The target in test [13] is Focal adhesion kinase 1 (Homo sapiens) (UniProt Q05397). As to the kind of experiment: PTK2 protein binding on printed compound slides – biochemical, small-molecule microarray, 635/667 nm fluorescence, BSA, DTT, primary screen (AID 1130).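 Further: composite of spot emission at 667 nm and signal to noise over triplicate slides.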 As to conditions: 635 nm fluorescence, higher = more signal.
Chain of Focal adhesion kinase 1 (Homo sapiens) (Q05397 whole entry, looked up): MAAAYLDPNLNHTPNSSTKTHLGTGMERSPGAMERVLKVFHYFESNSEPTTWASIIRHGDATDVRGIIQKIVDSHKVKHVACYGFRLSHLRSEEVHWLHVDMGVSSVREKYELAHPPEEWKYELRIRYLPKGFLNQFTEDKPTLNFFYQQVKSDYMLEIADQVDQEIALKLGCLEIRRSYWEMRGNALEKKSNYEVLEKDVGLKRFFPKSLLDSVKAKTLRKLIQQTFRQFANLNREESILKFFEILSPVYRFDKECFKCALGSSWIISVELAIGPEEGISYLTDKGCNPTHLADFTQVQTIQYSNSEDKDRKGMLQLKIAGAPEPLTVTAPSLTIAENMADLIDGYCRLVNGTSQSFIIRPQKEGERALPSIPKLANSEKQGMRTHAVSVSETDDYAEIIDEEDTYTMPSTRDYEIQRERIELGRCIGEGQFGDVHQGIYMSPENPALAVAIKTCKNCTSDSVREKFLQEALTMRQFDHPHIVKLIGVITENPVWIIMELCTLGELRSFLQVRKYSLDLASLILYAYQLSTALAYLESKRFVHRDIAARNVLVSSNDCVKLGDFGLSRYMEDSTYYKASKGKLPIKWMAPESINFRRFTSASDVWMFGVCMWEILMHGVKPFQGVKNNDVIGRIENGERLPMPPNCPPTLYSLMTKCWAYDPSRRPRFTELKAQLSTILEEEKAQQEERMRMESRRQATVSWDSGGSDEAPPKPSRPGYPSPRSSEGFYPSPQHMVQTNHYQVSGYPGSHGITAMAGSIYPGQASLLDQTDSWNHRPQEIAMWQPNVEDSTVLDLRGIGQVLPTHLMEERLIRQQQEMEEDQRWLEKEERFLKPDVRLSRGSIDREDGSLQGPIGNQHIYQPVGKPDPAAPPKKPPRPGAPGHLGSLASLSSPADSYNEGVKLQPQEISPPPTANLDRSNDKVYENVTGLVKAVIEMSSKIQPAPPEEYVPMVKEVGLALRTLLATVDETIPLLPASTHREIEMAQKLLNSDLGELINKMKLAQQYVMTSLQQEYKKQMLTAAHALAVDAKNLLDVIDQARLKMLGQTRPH
Test [14] concerns Fibrinogen (Alexa647-labelled). As to the kind of experiment: Alexa647-fibrinogen binding to printed small molecules – biochemical, small-molecule microarray, 635/667 nm fluorescence, artefact control for SMM control-protein annotation, profiling panel (AID 1131).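 Further: z-score merges 667 nm fluorescence with per-spot signal-to-noise over triplicate slides.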 As to conditions: fibrinogen-A647 binding fluorescence, higher = more signal.
For test [15], the target named is Follistatin (Homo sapiens) (UniProt P19883). Description: FST protein binding to printed compounds – biochemical, small-molecule microarray, 635/667 nm fluorescence, primary screen (AID 1132). To be noted: 635 nm fluorescence, higher = more signal.
Chain of Follistatin (Homo sapiens) (P19883 whole entry, looked up): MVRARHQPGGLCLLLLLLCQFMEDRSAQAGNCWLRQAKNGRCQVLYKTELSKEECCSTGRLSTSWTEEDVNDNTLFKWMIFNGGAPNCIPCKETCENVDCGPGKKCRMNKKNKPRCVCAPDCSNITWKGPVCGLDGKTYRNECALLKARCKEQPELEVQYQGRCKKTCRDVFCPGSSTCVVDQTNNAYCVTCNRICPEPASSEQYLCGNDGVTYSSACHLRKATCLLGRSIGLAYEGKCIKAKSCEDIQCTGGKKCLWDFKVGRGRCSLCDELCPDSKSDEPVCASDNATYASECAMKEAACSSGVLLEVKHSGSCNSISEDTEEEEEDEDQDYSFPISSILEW
Test [16] addresses Fibroblast growth factor 2 (Homo sapiens) (UniProt P09038). As to the kind of experiment: basic fibroblast growth factor binding to printed compounds – biochemical, small-molecule microarray, 635/667 nm fluorescence, primary screen (AID 1133). To be noted: FGF2, fluorescence 635/667, higher = more signal.
Test [17] can be described thus: JC-1 mitochondrial potential readout, lung cancer cells – cell-based, A549, JC-1 fluorescence, basal, 24 h, 100 nL, profiling panel (AID 1138).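 Further: A549 lung adenocarcinoma cells under basal conditions with no added stimulus; test concentration not given here.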 To be noted: higher = more signal.
In test [18] the test system is Lefty1. As to the kind of experiment: Lefty1 protein binding to printed compounds – biochemical, small-molecule microarray, 635/667 nm fluorescence, primary screen (AID 1139). As to conditions: fluorescence 635/667, higher = more signal.
In test [19] the test system is wheat germ agglutinin (Triticum aestivum), Alexa647-labelled. As to the kind of experiment: Alexa647-WGA lectin binding to printed small molecules – biochemical, small-molecule microarray, 635/667 nm fluorescence, artefact control for SMM control-protein annotation, profiling panel (AID 1140).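 Further: score merges 667 nm feature emission with signal to noise over triplicate slides.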 As to conditions: WGA-A647 binding, 635 nm fluorescence, higher = more signal.

Test [20] concerns the target Luciferin 4-monooxygenase (Photinus pyralis) (UniProt P08659). Description: inhibition of purified Photinus pyralis luciferase – biochemical, luminescence, purified enzyme, 2006 set, primary screen (AID 1141).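 Further: cell-free assay with purified firefly luciferase at 100 ng per well in PBS; test concentration not given here.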 As to conditions: purified firefly luciferase, SteadyGlo luminescence, 30 min; higher = more signal, called active from +8 up or from −8 down.

Structures are written as SMILES. The source made the active and inactive calls.

Chain of Fibroblast growth factor 2 (Homo sapiens) (P09038 whole entry, looked up): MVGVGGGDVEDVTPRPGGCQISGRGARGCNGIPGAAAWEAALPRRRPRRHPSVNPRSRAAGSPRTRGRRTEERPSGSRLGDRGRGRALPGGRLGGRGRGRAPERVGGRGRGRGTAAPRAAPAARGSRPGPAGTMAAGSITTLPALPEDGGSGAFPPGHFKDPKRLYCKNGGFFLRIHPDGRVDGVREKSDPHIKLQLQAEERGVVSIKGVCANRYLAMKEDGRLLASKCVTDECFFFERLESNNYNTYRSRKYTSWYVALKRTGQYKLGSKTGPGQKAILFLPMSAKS
Chain of Albumin (Bos taurus) (P02769 whole entry, looked up): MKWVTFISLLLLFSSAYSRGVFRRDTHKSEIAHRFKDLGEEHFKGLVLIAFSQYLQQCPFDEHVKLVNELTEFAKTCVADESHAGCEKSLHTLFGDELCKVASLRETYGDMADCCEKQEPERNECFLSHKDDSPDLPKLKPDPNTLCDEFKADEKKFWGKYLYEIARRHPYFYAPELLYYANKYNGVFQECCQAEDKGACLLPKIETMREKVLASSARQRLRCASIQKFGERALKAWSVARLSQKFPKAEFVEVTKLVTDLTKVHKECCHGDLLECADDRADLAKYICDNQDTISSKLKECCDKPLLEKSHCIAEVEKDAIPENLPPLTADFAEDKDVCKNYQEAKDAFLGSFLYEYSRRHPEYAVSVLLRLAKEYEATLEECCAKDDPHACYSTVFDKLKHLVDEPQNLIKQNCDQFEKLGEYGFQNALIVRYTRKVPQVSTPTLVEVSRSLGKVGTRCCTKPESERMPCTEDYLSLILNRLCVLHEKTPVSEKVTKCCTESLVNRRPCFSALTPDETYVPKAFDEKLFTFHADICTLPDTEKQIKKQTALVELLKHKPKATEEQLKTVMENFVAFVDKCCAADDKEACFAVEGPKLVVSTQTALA
Chain of Concanavalin-A (Canavalia ensiformis) (P02866 whole entry, looked up): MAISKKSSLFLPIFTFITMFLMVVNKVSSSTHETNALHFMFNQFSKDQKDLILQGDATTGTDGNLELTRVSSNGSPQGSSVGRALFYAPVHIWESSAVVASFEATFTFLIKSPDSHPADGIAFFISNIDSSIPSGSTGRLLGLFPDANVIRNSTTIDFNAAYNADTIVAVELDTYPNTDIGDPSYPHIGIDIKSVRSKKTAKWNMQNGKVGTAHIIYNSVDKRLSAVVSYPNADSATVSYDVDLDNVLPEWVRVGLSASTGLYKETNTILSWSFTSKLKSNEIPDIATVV
Chain of Luciferin 4-monooxygenase (Photinus pyralis) (P08659 whole entry, looked up): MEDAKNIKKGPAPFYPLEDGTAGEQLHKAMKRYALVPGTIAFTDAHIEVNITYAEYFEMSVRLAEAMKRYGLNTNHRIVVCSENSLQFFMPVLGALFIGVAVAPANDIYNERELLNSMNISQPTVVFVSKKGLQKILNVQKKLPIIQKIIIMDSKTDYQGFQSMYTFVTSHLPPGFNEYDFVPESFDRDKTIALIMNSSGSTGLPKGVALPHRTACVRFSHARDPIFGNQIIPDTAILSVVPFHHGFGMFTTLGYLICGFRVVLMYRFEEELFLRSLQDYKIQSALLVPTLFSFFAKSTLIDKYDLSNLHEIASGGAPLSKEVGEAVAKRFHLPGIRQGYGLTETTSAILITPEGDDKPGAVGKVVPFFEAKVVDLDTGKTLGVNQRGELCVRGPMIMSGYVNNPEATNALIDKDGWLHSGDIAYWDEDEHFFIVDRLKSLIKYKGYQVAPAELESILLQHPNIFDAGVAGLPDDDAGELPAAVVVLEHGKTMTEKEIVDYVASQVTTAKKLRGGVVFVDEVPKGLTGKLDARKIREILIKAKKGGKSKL

`CC(CO)N1C(=O)[C@@H]2[C@H]3C(=O)OCC=C[C@H]3OC23C=CCN(c2ccc(Cl)cc2)C(=O)[C@@H]13` (stereo not given in full): the composite z-score in test [1] was -1.68; in test [3] it was -0.454; in test [4] it was -0.161; in test [5], 0.935; in test [6], -0.224; in [7] it was -0.191. Besides, the composite z-score is -0.598 in test [8]; -2.12 in test [9]; -2.16 in [10]; -0.715 in test [11]; -1.39 in [12]; 0.0657 in test [13]. Moreover, the composite z-score in test [14] is -2.3; in test [15], -2.57; in test [16], -1.07; in [18] it was -2.1; in test [19] it was -1.81. Besides, the composite Z-score in [2] was -0.243 (inactive). Besides, the z-score in test [17] is 1.18; in test [20], -0.619 (inactive).
Take `C=C(/C(=C/C[C@@H](OC(=O)c1ccncc1)c1cccc(OCCO)c1)c1cnc2ccccc2c1)C(C)C`: the composite z-score is 0.701 in test [1]; 0.178 in test [3]; -0.0689 in test [4]; 0.976 in [5]; 1.69 in test [6]; 1.38 in test [7]. Besides, the composite z-score in test [8] is 1.21; in test [9] it was 1.24; in [10], 1.2; in test [11] it was 0.787; in test [12], 1.09; in test [13], 0.329. For the same molecule, the composite z-score in [14] was determined as 0.807; in test [15] it was 1.42; in test [16] it was 2.01; in [18] it was 1.2; in [19], 1.29. Further, the composite Z-score in [2] is 0.414 (inactive). Moreover, the figures for the z-score in test [17] and in test [20] were 1.02 and -1.47 (inactive), respectively.
`O=C1O[C@H](c2ccccc2)[C@H](c2ccccc2)N2[C@H]1[C@@H](C(=O)O)[C@]1(C(=O)Nc3ccc(C#CC4(O)CCCCCC4)cc31)[C@H]2c1ccc(O)cc1`: the composite z-score in [1] was 0.143; in [3] it was -0.15; in [4], -0.0999; in [5], 0.811; in [6], 0.609; in test [7], 0.0189. Further, the composite z-score in test [8] stood at 0.553; in test [9] it was 0.224; in test [10], 0.437; in [11], 0.401; in test [12], 0.391; in test [13], 0.016. Besides, the composite z-score in test [14] is -0.132; in [15], -0.0848; in test [16], -0.201; in test [18] it was 0.0963; in [19] it was 0.211. Moreover, in test [2], the composite Z-score is 0.25 (inactive). Besides, the z-score was -0.697 in [17] and -0.828 (inactive) in test [20].
Turning to `COc1ccc([Si](C)(C)[C@@H]2[C@@H](CCn3cc([C@H](O)c4ccccc4)nn3)O[C@]3(C(=O)N(Cc4cccc(N5C(=O)c6cccc7cccc5c67)c4)c4ccccc43)[C@H]2C)cc1`, the composite z-score in test [1] is 0.371; in [3], -0.157; in [4] it was -0.155; in test [5] it was 0.405; in [6], 0.992; in [7], -0.64. The composite z-score in [8] is 0.173; in test [9], -1.09; in [10], 0.234; in test [11] it was 0.195; in test [12] it was -0.34; in test [13] it was -0.426. Besides, the composite z-score in [14] was -0.759; in test [15], -0.0585; in [16], -0.758; in [18], 0.199; in test [19] it was -0.228. The composite Z-score in [2] is 0.0425 (inactive). Besides, the z-score in test [17] was 0.794; in test [20], 0.148 (inactive).
With `COc1ccc(C#Cc2ccc3c(c2)[C@]2(C(=O)N3)[C@H](c3ccc(OCCO)cc3)N3[C@H](c4ccccc4)[C@H](c4ccccc4)OC(=O)[C@H]3[C@@H]2C(=O)N2CCc3cc(OC)c(OC)cc3C2)cc1`, the composite z-score in test [1] is 0.0867; in [3] it was 0.233; in [4], -0.23; in [5], 0.438; in test [6], 2.04; in test [7] it was 0.216. Moreover, the composite z-score in test [8] was determined as 1.12; in test [9], 0.704; in test [10], 1.09; in test [11] it was 0.78; in [12], 1.18; in [13], 0.946. The composite z-score in test [14] was 0.532; in test [15], 1.44; in test [16], 1.49; in test [18] it was 1.17; in test [19] it was 0.863. Also, the composite Z-score in test [2] was -0.487 (inactive). Also, the figures for the z-score in test [17] and in test [20] were -1.14 and -0.922 (inactive), respectively.
